Records with an inconclusive call do not appear. Values without a mark were called inactive. Calls follow the shape of the dose curve; as a rule, active = well fitted curve in the direction sought with a large enough effect; inconclusive = small, poorly fitted or top-dose-only effect, or another doubt; inactive = no such curve, though single readings can be large or run the other way.
molecular target: Lysosomal acid glucosylceramidase (Homo sapiens) (UniProt P04062); experiment: Activators of Human alpha-Glucosidase as a Potential Chaperone Treatment of Pompe Disease: Glucocerebrosidase Counter Screen; settings: Purified GBA enzyme, 4MU-beta-glucoside fluorescence, 40 min; series mostly up to 57.1 µM; activity change, negative = inhibition: at the top concentration
Sequence (P04062 whole entry, looked up): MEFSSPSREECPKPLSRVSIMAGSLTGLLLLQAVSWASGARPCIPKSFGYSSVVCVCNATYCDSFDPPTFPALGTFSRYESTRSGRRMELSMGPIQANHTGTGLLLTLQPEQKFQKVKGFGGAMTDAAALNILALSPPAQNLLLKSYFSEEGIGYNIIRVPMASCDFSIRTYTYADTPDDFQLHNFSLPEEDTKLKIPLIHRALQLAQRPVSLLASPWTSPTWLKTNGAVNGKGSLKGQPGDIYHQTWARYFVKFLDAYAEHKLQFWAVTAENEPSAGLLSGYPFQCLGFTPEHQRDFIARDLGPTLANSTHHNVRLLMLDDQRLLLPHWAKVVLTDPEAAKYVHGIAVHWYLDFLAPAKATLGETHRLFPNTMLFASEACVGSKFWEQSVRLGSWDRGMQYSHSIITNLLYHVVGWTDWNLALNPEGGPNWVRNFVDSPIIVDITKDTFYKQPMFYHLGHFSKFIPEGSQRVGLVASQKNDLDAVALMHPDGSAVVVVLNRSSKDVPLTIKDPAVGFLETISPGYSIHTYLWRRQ
From the text: Alpha-glucosidase is responsible for hydrolysis of terminal, non-reducing 1,4-linked alpha-D-glucose residues with release of alpha-D-glucose. It is a lysosomal hydrolase that is required for the degradation of a small percentage (1-3%) of cellular glycogen in human. Deficiency of this enzyme results in glycogen-storage disease type II (GSDII), also referred to as Pompe disease, an autosomal recessive disorder. Structurally normal glycogen is accumulated in lysosomes and cytoplasm in affected patients, primarily in muscle tissues. Excessive glycogen storage within lysosomes may interrupt normal functioning of other organelles and leads to cellular injury. In turn, this leads to enlargement and dysfunction of the entire organ involved (eg, cardiomyopathy and muscle weakness). It has reported that the improper folding and trafficking of alpha-glucosidase resulting from the genetic mutations may account for a significant number of Pompe patients. […] We optimized this alpha-glucosidase assay in 1536-well plate format for identifying the novel small molecule inhibitors with the structures other than the sugar analogs in order to develop the new pharmacological chaperones. NIH Chemical Genomics Center [NCGC] NIH Molecular Libraries Probe Production Centers Network [MLPCN] MLPCN Grant: MH086442-01 Assay Submitter (PI): Wei Zheng
This is a fluorogenic enzyme assay with 4-methylumbelliferyl-beta-D-glucopyranoside as the substrate and purified wildtype glucocerebrosidase as the enzyme preparation. Upon the hydrolysis of this fluorogenic substrate, the resulting product, […] which can be detected by a standard fluorescence plate reader. Data were normalized to the controls for basal activity (without enzyme) and 100% activity (with enzyme). The AC50 values were determined from concentration-response data modeled with the standard Hill equation. Assay buffer: 50 mM citric acid (titrated with potassium phosphate to pH 5.0), 100 mM potassium chloride, 10 mM sodium chloride, 1 mM magnesium chloride, 0.01% Tween-20. 1536-well assay protocol: (1) Add 2 ul/well of glucocerebrosidase enzyme solution (5 nM final) (2) Add 23 nL compounds in DMSO solution. The final titration was 0.5 nM to 58 uM. (3) Add 2 ul of substrate (1 mM final) (4) Incubate at 37C for 40 min. (5) Add 2 ul stop solution (1M NaOH and 1M Glycine mixture, pH 10) (6) Detect the assay plate in a ViewLux plate reader (PerkinElmer) with Ex=365 nm and Em=440nm. Keywords: Glucocerebrosidase, beta-glucosidase, Gaucher Disease, pharmacological chaperone, chaperone therapy, high throughput screening, glucocerebrosidase inhibitor, MLSMR, MLSCN, NIH Roadmap, qHTS and NCGC

Row | SMILES | activity change, negative = inhibition
1 | CCCN1CNc2c(c(=O)[nH]c(=S)n2CCC(C)(C)C)C1 | 0%
2 | CCCN1CNc2c(c(=O)[nH]c(=S)n2CCc2ccc3c(c2)OCCO3)C1 | 0%
3 | COc1ccc(CCn2c(=S)[nH]c(=O)c3nccnc32)cc1OC | 0%
4 | CCCN1CNc2c(c(=O)[nH]c(=S)n2Cc2ccc(OC)c(OC)c2)C1 | 0%
5 | CCCN1CNc2c(c(=O)[nH]c(=S)n2CCc2cc(Cl)ccc2Cl)C1 | -1.89% [at 48.8 µM]
6 | CCCN1CNc2c(c(=O)[nH]c(=S)n2CCc2cc(Cl)cc(Cl)c2)C1 | -2.31% [at 48.8 µM]
7 | COc1ccc(CCn2c3c(c(=O)[nH]c2=S)CN(c2ccccc2)CN3)cc1OC | 0%
8 | CCCN1CNc2c(c(=O)[nH]c(=S)n2CCc2cc(C)ccc2C)C1 | 0%
9 | CCCN1CNc2c(c(=O)[nH]c(=S)n2CCc2cccc(Cl)c2Cl)C1 | -9.82%
10 | COc1ccc(CCn2c(=S)[nH]c(=O)c3[nH]cnc32)cc1OC | -5.98%
11 | COc1ccc(CCn2c3c(c(=O)[nH]c2=S)CN(C(C)C)CN3)cc1OC | 0%
12 | CCCN1CNc2c(c(=O)[nH]c(=S)n2CCc2cccc(C)c2C)C1 | 0.391%
13 | CCCN1CNc2c(c(=O)[nH]c(=O)n2CCc2ccc(OC)c(OC)c2)C1 | 0%
14 | CCCN1CNc2c(c(=O)[nH]c(=S)n2CCc2ccc(C)cc2C)C1 | -4.57%
15 | c1csc(-c2nc(NCC3CCCO3)c3ccccc3n2)c1 (stereo unspecified) | 0% [at 48.8 µM]
16 | O=S(=O)(c1ccc(Cl)cc1)N1CCN(c2nc(-c3cccs3)nc3ccccc23)CC1 | 0%
17 | COc1ccc(C#Cc2cnc(Cl)c3cncnc23)cc1OC | 1.38% [at 48.8 µM]
18 | CCCN1CNc2c(c(=O)[nH]c(=S)n2CCc2c(C)cccc2C)C1 | 0%
19 | CCCN1CNc2c(c(=O)[nH]c(=S)n2CCc2ccc(C)c(C)c2)C1 | 0%
20 | O=S(=O)(c1ccc(Cl)cc1)N1CCN(c2nc(Nc3cc(Cl)ccc3O)nc3ccccc23)CC1 | 0% [at 48.8 µM]
21 | CCCN1CNc2c(c(=O)[nH]c(=S)n2CCc2ccsc2)C1 | 0%
22 | COc1ccc(C#Cc2c[nH]c(=O)c3cncnc23)cc1OC | -3.96%
23 | COc1ccc(CCn2c3c(c(=O)[nH]c2=S)CN(C)CN3)cc1OC | 0%
24 | COc1ccc(CCn2c(=S)[nH]c(=O)c3c(C)cc(C)nc32)cc1OC | -5.66%
25 | OCCNc1nc(-c2cccs2)nc2ccccc12 | 0%
26 | COc1ccc(CCc2c[nH]c(=O)c3cncnc23)cc1OC | 2.44%
